Active and inactive are the calls of the source. Calls follow the shape of the full dose curve.

This is an account of results in PubChem BioAssay (Tox21).
% is scaled to controls: 0 for no effect and ±100 for the full control effect.

Chain of Acetylcholinesterase (Homo sapiens) (P22303 whole entry, looked up): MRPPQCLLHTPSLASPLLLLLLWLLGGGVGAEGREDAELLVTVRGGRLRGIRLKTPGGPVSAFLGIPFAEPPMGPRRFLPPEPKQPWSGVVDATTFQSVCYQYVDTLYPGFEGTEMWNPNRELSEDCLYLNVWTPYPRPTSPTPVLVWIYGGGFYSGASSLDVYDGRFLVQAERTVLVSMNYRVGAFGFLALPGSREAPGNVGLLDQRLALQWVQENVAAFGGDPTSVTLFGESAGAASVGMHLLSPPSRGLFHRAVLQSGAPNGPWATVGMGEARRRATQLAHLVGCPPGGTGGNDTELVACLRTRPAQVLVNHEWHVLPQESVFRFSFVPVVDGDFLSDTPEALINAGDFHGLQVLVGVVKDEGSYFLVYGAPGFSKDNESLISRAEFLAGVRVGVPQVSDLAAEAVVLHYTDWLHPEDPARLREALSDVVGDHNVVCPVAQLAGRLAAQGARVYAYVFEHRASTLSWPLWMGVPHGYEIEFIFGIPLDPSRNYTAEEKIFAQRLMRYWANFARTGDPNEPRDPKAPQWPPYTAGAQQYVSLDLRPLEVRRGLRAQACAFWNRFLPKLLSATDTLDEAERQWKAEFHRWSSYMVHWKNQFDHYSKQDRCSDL

The target in the experiment is Acetylcholinesterase (Homo sapiens) (UniProt P22303). Briefly: Acetylcholinesterase (AChE) small molecule antagonists: enzyme-based qHTS assay (AID 1347397). Also: nearly all actives have a fitted effect of over 55% in size. The following applies: Potency: AChE enzyme activity inhibition; series mostly up to 115 µM; activity change, negative = inhibition: at the top concentration. The text has this:
National Center for Advancing Translational Sciences [NCATS]
Division of Preclinical Innovation [DPI]
U.S. Environmental Protection Agency [EPA]
National Institutes of Environmental Health Sciences [NIEHS]
National Toxicology Program [NTP]
U.S. Food and Drug Administration [FDA]
Acetylcholinesterase (AChE) is the primary cholinesterase in the body that hydrolyzes a key neurotransmitter, acetylcholine. Inhibition of AChE activity can lead to neurotoxicity. The known inhibitors include organophosphorous pesticides (OP), chemical warfare agents, drugs, and various phytochemicals.
An enzyme-based assay with the recombinant human AChE and Amplite Colormetric acetylcholinesterase assay kit (AAT Bioquest, Sunnyvale, CA) was used to evaluate the chemicals in the Tox21 10K library that inhibit AChE activity. The assay uses 5, 5-dithiobis-(2-nitrobenzoic acid) (DTNB) to quantify the thiocholine produced from the hydrolysis of acetylthiocholine by AChE.
Tox21 Assay Protocol Summary:
For the enzyme-based AChE assay, recombinant human AChE (50 mU/mL) in 4 uL/well was dispensed into black, clear-bottom 1536-well plates using a Multidrop Combi dispenser (Thermo Scientific, MA). Then, 23 nL of compound or DMSO (vehicle control) was transferred into the assay plates by a Pintool Station (Wako Automation, CA). The plates were incubated for 30 min at room temperature, followed by the addition of 4 uL of colorimetric detection cocktail solution (DTNB, acetylthiocholine) into each well using a Flying Reagent Dispenser (Beckman Coulter, CA) and then 10 min incubation at room temperature.
A general note: Quantitative high-throughput screening tests each substance at several concentrations.
`Cc1ccccc1C(=O)Nc1cccc(OC(C)C)c1`: the “activity change, negative = inhibition” value is -0.385% (inactive).
Turning to `CCOS(C)(=O)=O`, the “activity change, negative = inhibition” value is 2.11% (inactive).
Take `O=Cc1ccc(Cl)cc1Cl`: the “activity change, negative = inhibition” value is -0.396% (inactive).
Still for that read-out and setting: then `O=C1NCN(c2ccccc2)C12CCN(CCCOc1ccc(F)cc1)CC2`, with -0.965% [at 53 µM] (inactive).
With `[CH3][Sn]([CH3])([Cl])[Cl]`, the Potency entry is “inactive”.
For the molecule `O=[N+]([O-])c1ccccc1CCl`, the “activity change, negative = inhibition” value was 0.402% (inactive).
Turning to `C[C@H]1CNCCc2ccc(Cl)cc21`, the “activity change, negative = inhibition” value was 0.74% [at 53 µM] (inactive).
Same read-out and setting: to `CCCC(=O)Cl` belongs 4.63% (inactive).
As for `O=Cc1ccc2c(c1)OCO2`, the “activity change, negative = inhibition” value is -1.36% (inactive).
Take `Cc1ccccc1CCl`: the “activity change, negative = inhibition” value is 1.8% (inactive).
Turning to `O=C1C(Cl)C(CCl)CN1c1cccc(C(F)(F)F)c1` (stereo not given), the “activity change, negative = inhibition” value was 2.45% (inactive).
Still for that read-out and setting: then `COc1c(C(C)(C)C)cc([N+](=O)[O-])c(C)c1[N+](=O)[O-]`, with -9.1% (inactive); and `CC1(C)CCC(Cc2ccc(Cl)cc2)C1(O)Cn1cncn1` (stereo not given), with 0.4% (inactive).
The same measure, in the same setting: then `CCOC(=O)C(Cl)C(C)=O` (stereo not given), with -12.3% (inactive); and `COC(=O)c1cncn1C(C)c1ccccc1` (stereo not given), with -0.111% [at 53 µM] (inactive); and `O=S(=O)(O)C(F)(F)C(F)(F)C(F)(F)C(F)(F)F`, with -3.04% (inactive).
For `O=C(NC(=O)c1c(F)cccc1F)Nc1cc(Cl)c(Oc2ncc(C(F)(F)F)cc2Cl)c(Cl)c1`, the “activity change, negative = inhibition” value is 0.787% (inactive).
Turning to `COC(=O)C(Cl)C(=O)OC`, the “activity change, negative = inhibition” value is 0.277% [at 53 µM] (inactive).
For the molecule `CC1C(=O)C[C@]2(C(C)C)C[C@H]12` (stereo not given in full), the “activity change, negative = inhibition” value is -0.149% (inactive).
For the molecule `CO/C=C(/C(=O)OC)c1ccccc1COc1cccc(C(F)(F)F)n1`, the “activity change, negative = inhibition” value was -0.267% (inactive).
On to `CCCN(CCCl)c1c([N+](=O)[O-])cc(C(F)(F)F)cc1[N+](=O)[O-]`, for which the “activity change, negative = inhibition” value was -1.29% (inactive).
Turning to `C=CC(=O)OCC(C)O` (stereo not given), the “activity change, negative = inhibition” value was -0.261% (inactive).
Turning to `CCOC(=O)COc1cc(-c2nn(C)c(OC(F)F)c2Cl)c(F)cc1Cl`, the “activity change, negative = inhibition” value was 2.24% (inactive).
In the case of `C=CC(=O)NCNC(=O)C=C`, the “activity change, negative = inhibition” value was 2.06% (inactive).
`O=C1C(=O)c2cccc3cccc1c23`: the “activity change, negative = inhibition” value is -1.08% (inactive).
As to `CCOP(O)OCC`, the “activity change, negative = inhibition” value was 1.23% (inactive).
Still for that read-out and setting: then `C=CC(=O)OC(C)(C)C`, with -1.36% (inactive).
In the case of `CC(C)N(C(=O)COc1nnc(C(F)(F)F)s1)c1ccc(F)cc1`, the “activity change, negative = inhibition” value was -7.62% (inactive).
For `NCC(CC(=O)O)c1ccc(Cl)cc1` (stereo not given), the activity change, negative = inhibition was 1.42% [at 0.435 µM] (inactive).
For `C=C(C#N)CCC#N`, the “activity change, negative = inhibition” value was -2.06% (inactive).
Take `CC(Cl)C(C)Cl` (stereo not given): the “activity change, negative = inhibition” value is -2.45% (inactive).
Regarding `O=C(CBr)OCc1ccccc1`, the “activity change, negative = inhibition” value is 3.22% (inactive).
As to `CO/N=C(/C(=O)OC)c1ccccc1COc1ccccc1C`, the “activity change, negative = inhibition” value is -0.516% (inactive).
As to `Clc1cc(C(Cl)(Cl)Cl)cnc1Cl`, the “activity change, negative = inhibition” value is 0.323% (inactive).
Still for that read-out and setting: then `C=CC(=O)OCC(C)C`, with 1.76% (inactive); and `CCCCc1c(C)nc(NCC)nc1OS(=O)(=O)N(C)C`, with 0.276% (inactive).
In the case of `CCOc1ccc(C(C)(C)COCc2cccc(Oc3ccccc3)c2)cc1`, the “activity change, negative = inhibition” value was -2.89% (inactive).
As to `CC(=O)c1cc2c(cc1C)C(C)(C)C(C)CC2(C)C` (stereo not given), the “activity change, negative = inhibition” value was -1.16% (inactive).
In the case of `O=[N+]([O-])c1cc(C(F)(F)F)cc([N+](=O)[O-])c1Cl`, the “activity change, negative = inhibition” value is 19.5% (inactive).
Regarding `O=C=Nc1ccc(Cl)cc1`, the “activity change, negative = inhibition” value is -0.0434% (inactive).
